Compounds with a hit are over-represented: about 1.2% of the library has one in this group of screens.
RGS8-Gao reg – modulates binding of RGS8 to human Galphao; P09471; multiplexed bead flow cytometry; actives lie on both sides; response (percent of control binding), % at 10 µM; hit rate 0.34% among 220,000; in the data active = response below about 60% or above about 140%; inactive = in between;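 note: Galphao activated as the GDP aluminium fluoride complex binding bead-coupled RGS8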
RGS16-Gao HTS – RGS16-Galphao interaction regulator (human). O15492+P09471. bead-based flow cytometry RGS16-Galphao binding, fluorescence; actives lie on both sides. hit rate 0.38% among 220,000. binding response (% of control), % at 10 µM;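 note: Galphao activated by GDP with aluminum fluoride before binding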
Target sequence (O15492 whole entry, looked up): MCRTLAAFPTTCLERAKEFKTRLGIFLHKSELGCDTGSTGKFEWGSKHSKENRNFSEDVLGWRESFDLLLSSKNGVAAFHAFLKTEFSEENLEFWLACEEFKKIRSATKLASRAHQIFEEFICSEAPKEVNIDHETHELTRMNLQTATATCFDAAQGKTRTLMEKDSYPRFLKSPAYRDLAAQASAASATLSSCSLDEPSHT
Target sequence (P09471 whole entry, looked up): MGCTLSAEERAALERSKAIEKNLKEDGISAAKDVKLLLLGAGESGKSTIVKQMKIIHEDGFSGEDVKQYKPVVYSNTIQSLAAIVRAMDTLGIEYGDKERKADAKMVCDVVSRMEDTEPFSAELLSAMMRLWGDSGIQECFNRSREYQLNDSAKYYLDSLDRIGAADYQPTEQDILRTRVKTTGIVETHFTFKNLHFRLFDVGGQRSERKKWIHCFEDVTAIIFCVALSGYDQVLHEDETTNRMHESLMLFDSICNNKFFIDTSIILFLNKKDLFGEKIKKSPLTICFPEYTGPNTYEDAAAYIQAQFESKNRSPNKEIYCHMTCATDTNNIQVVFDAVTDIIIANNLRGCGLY
Avidin fluor – compound fluoresces at 488/530 nm on avidin beads. fluorescence (KMESF) at 10 µM. hit rate 0.38% among 220,000. compound fluorescence 488/530 nm, flow cytometry; stronger effect = higher value. AID 1775; in the data active = fluorescence above about 47
GSH bead fluor – compound fluoresces at 488/530 nm on GSH beads | GSH beads flow cytometry, compound fluorescence 488/530 nm; stronger effect = higher value | fluorescence (KMESF) at 10 µM | hit rate 0.25% among 190,000 | AID 1776; in the data active = fluorescence above about 89;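 note: glutathione beads carrying GST-tagged Bcl family fusion proteins plus one bare bead set; values are compound well signal with DMSO vehicle wells as background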
RGS4-Gao reg – human RGS4-Galphao interaction regulation. Multiplexed bead flow cytometry, RGS4-Galphao binding; actives lie on both sides. binding response (% of control), % at 10 µM. hit rate 0.33% among 220,000; in the data active = binding response below about 49% or above about 150%; inactive = in between;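 note: fluorescent Galphao activated with aluminum fluoride binding bead-coupled RGS4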
RGS7-Gao reg – regulators of human RGS7-Galphao interaction. binding response (% of control), % at 10 µM. P09471. Multiplexed bead flow cytometry, RGS7-Galphao binding; actives lie on both sides. hit rate 0.35% among 220,000; in the data active = binding response below about 49% or above about 150%; inconclusive = no clear call, values can overlap the other calls; inactive = in between;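 note: fluorescent Galphao held in activated GDP-AlF4 state binding bead-coupled RGS7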
RGS4-Gao HTS – regulators of human RGS4-Galphao interaction. shares compounds with RGS16-Gao HTS. multiplexed bead flow cytometry, RGS–Galpha-o binding. RGS4–Galpha-o binding response, % at 10 µM. hit rate 99% among 1,600;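 note: fluorescently labeled Galpha-o bound to GDP with aluminium fluoride binding biotinylated RGS beads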
Avidin counter – biotin-avidin bead binding disruption counter-screen. shares compounds with RGS16-Gao HTS. streptavidin beads, fluorescein-biotin binding, flow cytometry. inhibition, % at 10 µM. 1,700 tested, under 10 active;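 active = inhibition above 50%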;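 note: median green fluorescence of gated singlet beads compared with DMSO control wells; 0% = DMSO wells and 100% = complete loss of bead fluorescence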
RGS8-Gao confirm – confirmation of regulators of human RGS8-Galphao interaction; AID 1836; hit rate 3% among 1,700; shares compounds with RGS16-Gao HTS; bead-based flow cytometry RGS8-Galphao binding, fluorescence; actives lie on both sides; binding response (% of control), % at 10 µM; in the data active = binding response below about 72% or above about 130%; inactive = in between;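 note: Galphao activated as GDP AlF4 complex before binding bead RGS8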
RGS7-Gao single – confirmation of regulators of human RGS7-Galphao interaction | shares compounds with RGS16-Gao HTS | hit rate 7.8% among 1,700 | bead-based flow cytometry RGS7-Galphao binding; actives lie on both sides | response (percent of control binding), % at 10 µM; in the data active = response below about 75% or above about 130%; inactive = in between;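 note: fluorescent Galphao activated with GDP and aluminum fluoride binding bead-coupled RGS7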
RGS16-Gao conf – RGS16-Galphao interaction regulation, single point confirmation; shares compounds with RGS16-Gao HTS; bead-based flow cytometry, RGS16-Galphao binding; actives lie on both sides; response (% of control binding), % at 10 µM; hit rate 4% among 1,700; AID 1838; in the data active = response below about 74% or above about 130%; inactive = in between;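 note: Galphao activated as the GDP aluminium fluoride complex binding bead-coupled RGS16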
RGS4-Gao confirm – confirmation of regulators of human RGS4-Galphao interaction | shares compounds with RGS16-Gao HTS | hit rate 4% among 1,700 | binding response (% of control), % at 10 µM | RGS4-Galphao binding, multiplexed bead flow cytometry; actives lie on both sides; in the data active = binding response below about 74% or above about 130%; inactive = in between
RGS19-Gao conf – RGS19-Galphao interaction regulation, single point confirmation | shares compounds with RGS16-Gao HTS | bead-based flow cytometry RGS19-Galphao binding; actives lie on both sides | response (percent of control binding), % at 10 µM | hit rate 5% among 1,700 | AID 1841; in the data active = response below about 50% or above about 160%; inactive = in between;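 note: 100% = no compound control and 0% = blank background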
* = called active by the depositor; [ ] = remark or other dose. Unless noted, the rule behind the calls is not given here.

What do the screens show for `CC1CCN(C(=O)c2ccc(N3C(=O)C4CCC(C)CC4C3=O)cc2)CC1` (stereo unspecified)?
RGS8-Gao reg: 67; RGS16-Gao HTS: 45; Avidin fluor: 1; RGS4-Gao reg: 32*; RGS7-Gao reg: inconclusive; Avidin counter: 0; RGS8-Gao confirm: 101; RGS7-Gao single: 106; RGS16-Gao conf: 102; RGS4-Gao confirm: 102; RGS19-Gao conf: 96

What do the screens show for `CC12CCC(C(=O)Nc3ccc(Cl)cc3)([C@H](Br)C1=O)C2(C)C` (stereo partly specified)?
Avidin counter: 0; RGS8-Gao confirm: 101; RGS7-Gao single: 107; RGS16-Gao conf: 103; RGS4-Gao confirm: 100; RGS19-Gao conf: 105

Results for CCN1/C(=C/c2ccc3cc(C)ccc3[n+]2CC)Sc2cc(C)c(C)cc21 ?
RGS8-Gao reg: 80; RGS16-Gao HTS: 91; Avidin fluor: 25; GSH bead fluor: 15; RGS4-Gao reg: 113; RGS7-Gao reg: 144

Results for CC(C)(C)C(=O)NNC(=O)c1cnccn1 ?
RGS8-Gao reg: 105; RGS16-Gao HTS: 103; Avidin fluor: 8; RGS4-Gao reg: 103; RGS7-Gao reg: inconclusive

What do the screens show for `CC(=O)/C(=N/Nc1ccccc1)Sc1nnc(C(O)c2ccccc2)n1-c1ccccc1` (stereo unspecified)?
RGS8-Gao reg: 85; RGS16-Gao HTS: 18*; Avidin fluor: 8; GSH bead fluor: 15; RGS4-Gao reg: 99; RGS7-Gao reg: 96; RGS4-Gao HTS: 99*; Avidin counter: 0; RGS8-Gao confirm: 95; RGS7-Gao single: 105; RGS16-Gao conf: 99; RGS4-Gao confirm: 101; RGS19-Gao conf: 106

Results for CCOc1cc(/C=N\Nc2ccc([N+](=O)[O-])cc2)ccc1OCC(=O)Nc1ccc(C)c(C)c1 ?
RGS8-Gao reg: 98; RGS16-Gao HTS: 93; Avidin fluor: 32; GSH bead fluor: 16; RGS4-Gao reg: 94; RGS7-Gao reg: 95

How did COc1ccc(CNCCC(c2ccc(OC(C)C)cc2)C(C)C)cc1OC (stereo unspecified) do in these assays?
RGS8-Gao reg: 142*[activator]; RGS16-Gao HTS: 229; Avidin fluor: 10; GSH bead fluor: 5; RGS4-Gao reg: 117; RGS7-Gao reg: 120; RGS4-Gao HTS: 117*; Avidin counter: 3; RGS8-Gao confirm: 103; RGS7-Gao single: 99; RGS16-Gao conf: 103; RGS4-Gao confirm: 98; RGS19-Gao conf: 97

Results for O=C(CN(Cc1ccccc1)S(=O)(=O)c1ccccc1)N1CCOCC1 ?
RGS8-Gao reg: 101; RGS16-Gao HTS: 98; Avidin fluor: 8; GSH bead fluor: 11; RGS4-Gao reg: 100; RGS7-Gao reg: 100

How did COc1cc(NC(=O)CSc2nnc(C)s2)cc(OC)c1OC do in these assays?
RGS8-Gao reg: 101; RGS16-Gao HTS: 103; Avidin fluor: 8; GSH bead fluor: 19; RGS4-Gao reg: 103; RGS7-Gao reg: 102

What do the screens show for `Cc1cccn2c(CN3CCCN(C=O)CC3)c(C(=O)N(C)CCc3ccccc3)nc12`?
RGS8-Gao reg: 102; RGS16-Gao HTS: 98; Avidin fluor: 10; GSH bead fluor: 12; RGS4-Gao reg: 99; RGS7-Gao reg: inconclusive
